# Measured values: paper PMC4336329 (PLoS ONE, 2015)
# Screen size: about 310,000 compounds; about 14,000 (4.5%) showed an effect of 50% or more. Effects have a minus sign here. For the sample, strong results were picked, then their nearest neighbours and some compounds at random.
# Biological target: human ether-à-go-go-related gene (hERG) potassium channel (human, UniProt Q12809)
# Assay: primary screen, population patch clamp on CHO cells stably expressing hERG; higher = less effect of the substance
# 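Further: peak tail current of the secondary pulse compared with the same well before compound.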
# Sequence of human ether-à-go-go-related gene (hERG) potassium channel (Q12809 whole entry, looked up): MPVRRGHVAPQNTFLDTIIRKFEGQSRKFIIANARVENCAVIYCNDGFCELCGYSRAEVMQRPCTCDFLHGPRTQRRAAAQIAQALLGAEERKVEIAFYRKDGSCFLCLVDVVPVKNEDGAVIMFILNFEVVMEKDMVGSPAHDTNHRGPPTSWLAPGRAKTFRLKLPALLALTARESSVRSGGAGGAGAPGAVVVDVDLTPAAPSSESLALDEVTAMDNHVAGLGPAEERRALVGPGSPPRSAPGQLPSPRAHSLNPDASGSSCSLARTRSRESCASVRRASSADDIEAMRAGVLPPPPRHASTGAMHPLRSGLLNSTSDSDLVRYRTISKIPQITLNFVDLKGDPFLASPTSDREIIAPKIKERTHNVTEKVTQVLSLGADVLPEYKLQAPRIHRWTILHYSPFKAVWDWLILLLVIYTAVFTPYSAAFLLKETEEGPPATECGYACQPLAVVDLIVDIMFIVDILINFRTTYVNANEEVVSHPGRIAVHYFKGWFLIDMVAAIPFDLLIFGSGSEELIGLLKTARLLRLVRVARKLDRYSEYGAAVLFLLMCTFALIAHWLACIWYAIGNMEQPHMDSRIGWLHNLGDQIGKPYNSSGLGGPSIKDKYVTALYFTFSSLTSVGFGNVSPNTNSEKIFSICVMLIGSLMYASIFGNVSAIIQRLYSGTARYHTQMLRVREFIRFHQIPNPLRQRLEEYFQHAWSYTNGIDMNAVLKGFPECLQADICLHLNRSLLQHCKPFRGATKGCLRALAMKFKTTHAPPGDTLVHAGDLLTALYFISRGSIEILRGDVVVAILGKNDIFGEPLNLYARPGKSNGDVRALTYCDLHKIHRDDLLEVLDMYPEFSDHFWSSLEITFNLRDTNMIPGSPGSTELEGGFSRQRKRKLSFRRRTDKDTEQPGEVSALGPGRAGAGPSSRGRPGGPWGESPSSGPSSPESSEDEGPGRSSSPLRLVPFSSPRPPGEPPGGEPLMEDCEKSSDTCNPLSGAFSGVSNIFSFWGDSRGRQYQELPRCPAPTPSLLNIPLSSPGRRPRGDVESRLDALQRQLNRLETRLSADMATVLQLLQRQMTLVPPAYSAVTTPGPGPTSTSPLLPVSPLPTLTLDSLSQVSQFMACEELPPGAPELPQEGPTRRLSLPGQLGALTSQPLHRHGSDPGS
row,Structure (SMILES),"hERG current change (%, negative = inhibition) at 10uM [%]"
1,O=C(Nc1cccc(S(=O)(=O)N2CCCCC2)c1)c1ccc2c(=O)n3c(nc2c1)CCCCC3,-64.5
2,O=C(Nc1ccccc1-c1nc2ccccc2s1)C1=COCCO1,0.377
3,Cc1ccccc1NC(=O)c1nn(C)c(C(=O)Nc2ccccc2C)c1[N+](=O)[O-],0.0696
4,Nc1nc(CSc2ncn[nH]2)nc(Nc2ccc(F)cc2)n1,6.74
5,O=C(NCC1CCCO1)c1cn(Cc2ccccc2)nc1-c1ccccc1 (centres unmarked),-0.0253
6,CCCCCn1c(CN2CCCCC2C)nc2c1c(=O)n(C)c(=O)n2C (centres unmarked),-44.7
7,CC(=O)c1ccc(NC(=S)NNC(=O)c2ccccc2[N+](=O)[O-])cc1,20
8,Cn1c(SCC2CCCO2)nnc1-c1ccc([N+](=O)[O-])cc1 (centres unmarked),-63.8
9,CCN(CC)S(=O)(=O)c1ccc(OC)c(NC(=O)CSc2cc(Cl)ccc2Cl)c1,-2.76
10,O=C(CNc1cccc(S(=O)(=O)N2CCCC2)c1)Nc1cccc(Br)c1,-18.5
11,OCCC1CN(Cc2ccc3ncccc3c2)CCN1Cc1ccccc1 (centres unmarked),-14.8
12,CCCCOc1ccc(C(=S)N2CCC(C(N)=O)CC2)cc1,6.67
13,O=C(c1ccco1)N1CCN(C(=O)C2CC(c3ccccc3F)=NO2)CC1 (centres unmarked),-18.3
14,C=C(C)c1cccc(C(C)(C)NC(=O)N2CCN(c3ccccc3OC)CC2)c1,4.28
15,O=C(NC1CC2CCCC(C1)N2C(=O)NC1CCCCC1)c1ccc(F)cc1 (centres unmarked),4.98
16,CCN(CC)c1ccc(NC(=O)CSc2ccsc2[N+](=O)[O-])c(C)c1,5.74
17,CCN(CCCNC(=O)CC(C(=O)N1CCc2ccccc21)n1ccnc1)c1cccc(C)c1 (centres unmarked),-65
18,O=C(O)Cn1ccnc1,4.81
19,COc1ccc(CCC(C)NCCc2ccc(Cl)cc2Cl)cc1 (centres unmarked),-71.8

row,Structure (SMILES),"hERG current change (%, negative = inhibition) at 10uM [%]"
1,CCCCN(CCCC)c1nc(-c2ccncc2)nc2ccccc12,-0.281
2,CCC(C)NC(=O)CSc1c2c(nc3ccccc13)CCCC2 (centres unmarked),-7.98
3,C/C(=C\c1ccc(Br)cc1)C(=O)c1c(C)cc(C)[nH]c1=O,8
4,O=C(O)/C=C/C(=O)NNC(=O)c1ccccc1Br,2.8
5,CCOc1ccc(NC(=O)CN(C)C(=O)C2CCN(C(=O)c3ccc(Cl)cc3)CC2)cc1OCC,-48.1
6,Cc1ccccc1C(=O)NC1CCN(CC(=O)NCc2ccc(F)cc2)CC1,-44.2
7,O=C(Nc1cccnc1)c1ccc([N+](=O)[O-])s1,-20.1
8,C/C(=N\NC(N)=O)c1ccc(Cl)cc1,6.12
9,O=C(NCCNc1nccc(C(F)(F)F)n1)c1cccc(C(F)(F)F)c1,-8.47
10,C=CCNc1nc(-c2c(C)nc3ncccn23)cs1,-0.737
11,Cc1cc(C)cc(NC(=O)NCC2CCN(Cc3cc(C)ccc3C)CC2)c1,-51
12,COc1cccc(CN2CCC(n3nccc3NC(=O)CCOc3ccccc3)CC2)c1O,-61.5
13,N#CC1(NC(=O)COC(=O)c2ccc(-c3ccc(O)cc3)cc2)CCCCC1,7.22
14,O=C(NNc1nc(-c2ccccc2)c2cc(Br)ccc2n1)c1ccc(S(=O)(=O)N2CCCCC2)cc1,8.26
15,CCOC(=O)c1sc(=S)n(C)c1NC(=O)c1ccc(OC)cc1,17.4
16,CCOc1cc(N2CCOCC2)c(OCC)cc1NC(=O)CN1CCCC1,6.63
17,COC(=O)C1=C(C)N=C2SCCC(=O)N2C1c1cccs1 (centres unmarked),10.4
18,Cc1nc2c(-c3ccccc3)c(C)nn2c(C)c1CC(=O)O,5.02
19,C[C@]12C=CC(=O)C=C1CC[C@@H]1[C@@H]2[C@@H](O)C[C@@]2(C)[C@H]1CC[C@]2(O)C(=O)COC(=O)CCC(=O)NCCc1ccc(O)cc1,12.8

row,Structure (SMILES),"hERG current change (%, negative = inhibition) at 10uM [%]"
1,Cc1ccc(N2C(=O)c3cccc4c(C(=O)O)ccc(c34)C2=O)cc1,8.57
2,Cc1ccc(C(=O)NNC(=O)c2ccncc2)cc1S(=O)(=O)N1CCOCC1,0.578
3,COc1ccc(S(=O)(=O)Nc2ccccc2-c2nc3ccccc3[nH]c2=O)cc1,-9.79
4,CCOC(=O)c1c(-c2ccccc2)csc1NC(=O)c1nn(CC)cc1Br,6.4
5,Cc1ccc(CCNC(=O)C2CCN(S(=O)(=O)c3ccc4c(c3)NC(=O)CO4)CC2)cc1,-1.82
6,CC(C)(C)c1ccc(C(=O)OCCN2CCCCC2)cc1.Cl,-47.6
7,Cc1ccsc1CN(C(=O)c1ccc([N+](=O)[O-])cc1)C1CCS(=O)(=O)C1 (centres unmarked),-60.8
8,CCN1CCN(C(=O)/C=C/c2ccc(C)cc2)CC1,-23.1
9,Cc1c(NS(=O)(=O)c2ccc(Br)cc2)c(=O)n(-c2ccccc2)n1C,-6.03
10,O=[N+]([O-])c1cccc(N(CC(O)CN2CCCC2)S(=O)(=O)c2ccccc2)c1 (centres unmarked),-62.4
11,O=C(Cc1n[nH]c(=O)c2ccccc12)Nc1cccc(S(=O)(=O)N2CCCC2)c1,-5.36
12,CCN1CCN(Cc2cc(=O)oc3ccc(C)cc23)CC1,-3.04
13,CCc1nc(C)ccc1OCC(=O)N(CC)CC.O.O=C(O)C(=O)O,-30.9
14,Clc1ccc(-c2noc(CN3CCCC3)n2)cc1,-15.1
15,O=C(COC(=O)Cc1ccc(Br)cc1)Nc1c(F)c(F)c(F)c(F)c1F,13.4
16,C/C(N)=C(/C#N)C(=O)CSc1nn(-c2ccc(Cl)cc2)c(=S)s1,12.9
17,CCOc1ccc(C(=O)Nc2cc(-c3nc4ccccc4[nH]3)ccc2Cl)cc1[N+](=O)[O-],-29.1
18,N=c1c2c(-c3ccccc3)c(-c3ccccc3)oc2ncn1CCCN1CCOCC1,-79.2
